Screening data: PubChem, National Center for Advancing Translational Sciences (NCATS)
An excerpt weighted towards active compounds, which were near 9.2% of everything screened.
FLuc counter – counter-screen for miR-21 project: firefly luciferase inhibitors or activators; P08659; purified FLuc, Km substrates, luminescence inhibition; Potency, µM (highest dose often 57.5 µM), without a hit: at the top dose activity change, negative = inhibition, actives largely listed as inhibitors; 6.9% of 360,000 active;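 note: plate controls were vehicle for no effect and reference inhibitor for full effect; nearly all actives have a fitted effect of over 55% in size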
Target sequence (P08659 whole entry, looked up): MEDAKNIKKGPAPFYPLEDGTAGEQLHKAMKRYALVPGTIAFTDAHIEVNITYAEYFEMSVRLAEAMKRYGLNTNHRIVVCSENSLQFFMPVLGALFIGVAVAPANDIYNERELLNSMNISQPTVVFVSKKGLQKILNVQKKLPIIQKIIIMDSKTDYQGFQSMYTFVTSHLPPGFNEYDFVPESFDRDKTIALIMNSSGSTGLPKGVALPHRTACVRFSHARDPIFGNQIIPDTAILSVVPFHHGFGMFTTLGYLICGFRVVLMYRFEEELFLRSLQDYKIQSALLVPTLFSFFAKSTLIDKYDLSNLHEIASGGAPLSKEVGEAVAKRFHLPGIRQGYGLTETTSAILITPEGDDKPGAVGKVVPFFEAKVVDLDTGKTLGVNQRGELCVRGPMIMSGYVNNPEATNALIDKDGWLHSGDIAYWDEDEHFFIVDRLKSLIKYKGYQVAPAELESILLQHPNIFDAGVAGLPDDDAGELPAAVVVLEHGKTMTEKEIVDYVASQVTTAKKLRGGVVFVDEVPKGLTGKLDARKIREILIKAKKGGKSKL
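Biochemical qHTS of compounds, final roughly 60 µM downward over six points, against 10 nM purified firefly luciferase using Km concentrations of substrates (10 uM D-luciferin, 10 uM ATP) in Tris acetate pH 7.5 buffer; luminescence output.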
NPC1 promoter act – activators of NPC1 promoter; Potency, µM (highest dose often 9.22 µM), inactives show at the top dose activation, most hits filed as activators; 2.4% of 320,000 active; Huh7 NPC1 promoter luciferase reporter, 24 h; AID 485313; note: % of control where 0% means no effect; nearly all actives have a fitted effect of over 60% in size
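Stably transfected Huh7 (NPC1 promoter→luciferase), 1500 cells/well in Opti-MEM + 10% FBS, 2 h settle, then compound 24 h at 37 °C. Luminescence after 10 min with Amplite reagent.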
ELG1 repair inh – blocks ELG1-dependent DNA repair in HEK293T cells. HEK293T ELG1-luciferase reporter, luminescence, 16 h; DNA damage induced by 5-fluorouridine. Potency, µM (titrated, usually from 46.1 µM), for the others: top-dose activity change, negative = inhibition, hits mostly inhibitors. 2.3% of 330,000 active; note: % is set by controls: 0 for no effect and ±100 for the full control effect; nearly all actives have a fitted effect of over 55% in size
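HEK293T cells expressing luciferase-tagged ELG1 (2,000/well) received 5-Fluorouridine plus compound or DMSO for 16 hr at 37 °C. Luciferase was read by ONE-Glo luminescence after 30 min at room temperature.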
SMN2 splice up – SMN2 splice variant enhancement; Potency, µM (titrated, usually from 46.1 µM), inactives show top-dose activity change, positive = activation, actives largely listed as activators; AID 1458; 2.8% of 210,000 active; HEK293 SMN2-luciferase splicing reporter, luminescence, 30-36 h; note: % of control where 0% means no effect; nearly all actives have a fitted effect of over 55% in size
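qHTS luciferase splicing reporter: luminescence rises when SMN2 exon 7 is included in transfected HEK293 cells. Compound exposure lasted 30-36 h at 37C, with 4.5 mM final sodium butyrate as control, followed by a ONE-Glo read.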
ELG1 genotox – genotoxicity induction in ELG1-luciferase HEK293T cells. HEK293T ELG1-luciferase reporter, luminescence, 16 h. 1.3% of 330,000 active. Potency, µM (top dose mostly 46 µM), without a hit: top-dose activity change, positive = activation, usual class: activators; note: % of control where 0% means no effect; nearly all actives have a fitted effect of over 60% in size
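Reporter readout depends on ELG1 protein level, which increases with genetic stress. After 16 hr compound exposure at 37 °C, luciferase activity was quantified using ONE-Glo.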
Rab9 prom act – Rab9 promoter activation; Huh7 Rab9 promoter-luciferase reporter, luminescence, 24 h; AID 485297; 2.8% of 320,000 active; Potency, µM (titrated, usually from 9.22 µM), inactives show at the top dose activation, negative = inhibition, hits mostly activators; note: % of control where 0% means no effect; nearly all actives have a fitted effect of over 60% in size
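Using Huh7 cells stably transfected with Rab9 promoter–luciferase, compounds were incubated 24 h at 37 °C, 5% CO2; luciferase luminescence was read 10 min after reagent addition.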
An asterisk follows results filed as active; ? = inconclusive; . = not tested or not shown; [ ] = remark or other dose. Calls come from the whole dose curve; as a rule, active = well fitted curve in the direction sought with a large enough effect; inconclusive = small, poorly fitted or top-dose-only effect, or another doubt; inactive = no such curve, though single readings can be large; an effect the other way counts as inactive or inconclusive. Potency is the fitted concentration of half-maximal effect.

SMILES	FLuc counter	NPC1 promoter act	ELG1 repair inh	SMN2 splice up	ELG1 genotox	Rab9 prom act
COc1cc(OC)cc(C(=O)Nc2nc3ccccc3[nH]2)c1	11µM*	21%	?	?	?	?
Cc1cc(C)c2nc(N3CCCC(C(=O)NC4CCCC4)C3)sc2c1 (centres undefined)	9.5µM*	30%	?	.	7%[9.26 µM]	?
COc1cccc(CC(=O)Nn2c(C)nc3ccccc3c2=O)c1	4%	-5%	?	4%	0%	0%
O=C(/C=C/c1ccccc1)c1cc(Br)ccc(=O)c1O	2%	-16%	?	-86%	-21%	-13%
Cc1ccc(-c2nnc(-c3ccccc3Br)o2)cc1	0.76µM*	4µM*	?	.	?	4µM*
COC(=O)CNC(=O)COC(=O)c1cc(SC)ccc1Cl	1%	-2%	5%	6%	0%	-1%
COC(=O)c1ccc2c(=O)n(CCCCCC(=O)N3CCN(c4ccc(F)cc4)CC3)c(=O)[nH]c2c1	-2%	-2%	2.9µM*	-12%	-18%	2%
CN(C)c1ccc(SC#N)cc1	-11%	-3%	18µM*	.	-10%	5%
Cn1nnnc1SCC(=O)Nc1ccc2c(c1)OCCO2	13µM*	2.8µM*	?	11µM*	?	1.6µM*
CCOC(=O)C1=C(C)C(c2cccc(Oc3ccccc3)c2)NC(=S)N1 (centres undefined)	3%	3%	26µM*	-43%	-5%	-11%
O=C1NC(c2ccc(Cl)cc2)Nc2ccccc21 (centres undefined)	1%	-10%	2%	.	0%	1%
COc1ccc(C(=O)N/N=C/c2ccc3cccc(O)c3n2)cc1	?	-6%	?	.	-5%	-7%
Cc1ccc(CC(=O)Nc2c(C(=O)N3CCN(c4ccccc4)CC3)oc3ccccc23)cc1	-10%	.	.	.	.	.
Cc1cc2occ(CC(=O)N(C)CC(=O)Nc3ccccc3Br)c2cc1C	2%	4%	-14%	.	1%	1%
O=C(O)CCSc1nc2ccccc2s1	21µM*	-4%	-19%	-32%	-13%	0%
COc1ccc(-c2nc(-c3ccc(Br)o3)no2)cc1OC	?	?	?	14µM*	21µM*	3.2µM*
CC(=O)Nc1cccc(NC(=O)COc2ccc3c(c2)CCC3)c1	8.5µM*	12%	?	.	0%	17%
O=C(CC(c1ccco1)S(=O)(=O)c1ccccc1)c1ccccc1 (centres undefined)	21µM*	1%	28%	.	3%	3%
COc1cccc(NC(=O)c2ccc(C(=O)c3ccccc3)o2)c1	6.7µM*	?	?	20µM*	0%	?
Cc1cccn2cc(COc3cccc([N+](=O)[O-])c3)nc12	?	14%	?	.	11%	?
Cc1cc2ncc(-c3ccc(Cl)cc3)c(N)n2n1	9.5µM*	?	?	13µM*	15µM*	4µM*
COc1ccc(C(=O)Nn2c(SCC(=O)c3ccc(Cl)cc3)nc3ccccc3c2=O)cc1	4.8µM*	0.45µM*	?	-88%	?	0.5µM*
O=c1c2cc(-c3ccccc3)sc2nc2n1CCC2	3µM*	0.5µM*	?	3.2µM*	1.2µM*	0.63µM*
CC(C)CN(C(=O)c1ccc(=O)n(C)n1)c1nc2ccccc2s1	-17%	22%	?	20µM*	4%	26%
CSC1=NSC2=NC(=O)/C(=C\c3cccs3)C(=N)N12	9.5µM*	3.5µM*	?	0.5µM*	?	1.4µM*
SMILES	FLuc counter	NPC1 promoter act	ELG1 repair inh	SMN2 splice up	ELG1 genotox	Rab9 prom act
CCCCNC(=O)CSc1nc2cc3c(cc2c(=O)n1CCCC(=O)NCc1ccc(OC)cc1)OCO3	-4%	.	.	.	.	.
CCCn1nnnc1NCc1ccc(N(CC)CC)cc1	3%	-2%	-8%	.	-1%	-2%
CCc1cc(C=NC2CCCCC2)c(O)s1	?	?	?	18%	13%	3.5µM*
CCOC(=O)c1[nH]c(C)c(C(=O)N2CCN(c3ccccc3OC)CC2)c1C	-3%	-7%	8%	-20%	2%	-4%
COc1cc(-c2nnc(SCC(=O)N(Cc3ccccc3)C(C)(C)C)o2)cc(OC)c1OC	4%	0%	21µM*	-31%	-19%	1%
O=C(NNC(=O)c1c(O)c2ccccc2[nH]c1=O)c1ccccc1Br	-1%	11%	10%	.	5%	9%
CC(C)=CCNc1ncnc2c1c(C#N)cn2[C@H]1O[C@@H](CO)[C@@H](O)[C@@H]1O	.	.	.	-11%[9.22 µM]	.	.
Cc1nn(C)c(C)c1CCC(=O)N1CCCC(C(=O)c2cccc(OC(C)C)c2)C1 (centres undefined)	-13%	8%	-6%	.	0%	1%
Cc1[nH]c(=O)[nH]c(=O)c1NC(=O)c1ccc(OC(C)C)cc1	0%	-3%	-5%	.	1%	-3%
CC1=NN(C(N)=S)C(=O)C1N=Nc1ccc(O)cc1 (centres undefined)	27µM*	-11%	2%	.	9%	2%
Cc1cccc2nc(C(=O)Nc3cccc(C(=O)NC4CC4)c3)cn12	2.4µM*	?	?	.	11%	3.2µM*
CC1=Nc2cc(C(=O)N3CCCC3)ccc2Sc2c(C)ccc(C)c21	1%	-2%	?	.	-6%	17%
Cn1c(C(=O)NCCc2ccccc2)cc2c(=O)n3ccccc3nc21	-7%	.	.	.	.	.
COc1ccccc1CNC(=O)CN(CCc1ccccc1)S(C)(=O)=O	7%	-2%	-26%	.	0%	2%
CCc1ccc(Nc2cc(C(=O)NCCCN(C)c3ccccc3)c3ccccc3n2)cc1	-1%	.	.	.	.	.
CCOc1ccc(C(=O)NCC(=O)OCC(=O)Nc2cccc(S(=O)(=O)N3CCCC3)c2)cc1	4.3µM*	0%	20%	.	5%	-2%
O=C(CC(=O)N/N=C/c1ccc(F)cc1)N/N=C/c1ccc(F)cc1	15µM*	1%	-9%	.	-4%	2%
COc1cccc(NC(=O)c2c([N+](=O)[O-])cnn2C)c1	0%	2%	1%	.	-2%	3%
COCCNS(=O)(=O)c1cc(C(=O)O)ccc1OC	0%	1%	8%	.	0%	0%
COc1ccc(CN=C(Nc2ccccc2)SC2CC(=O)NC2=O)cc1 (centres undefined)	6.7µM*	?	?	.	?	?
COc1ccc(OC(=O)c2c(C)nn(-c3ccccc3)c2C)cc1	15µM*	?	?	.	?	?
